Compounds without any hit were thinned out: in the full panel of roughly 83,000, 20% have a hit.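 Growth was measured after 48 h exposure to one concentration of compound in 96-well plates. Values under 10 count as active.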 Values without a mark were called inactive. Active and inactive are the calls of the source.

Among the data in PubChem BioAssay (NCI) are growth values, retold here.

Test systems include RPMI-8226 leukemia; OVCAR-8 ovarian; OVCAR-5 ovarian; OVCAR-4 ovarian; SK-OV-3 ovarian; IGROV1 ovarian; OVCAR-3 ovarian; HS 578T breast; NCI/ADR-RES ovarian; T-47D breast; BT-549 breast; MDA-MB-435 melanoma; SW-620 colon; MCF7 breast; HCT-116 colon; HCC-2998 colon; KM12 colon; MDA-MB-468 breast.
Common to all, as to assay: NCI-60 one-dose screen, 48 h (100 = growth as untreated, 0 = no growth, -100 = all killed)
Settings in all cases: 10 µM

Turning to `CN1CCc2c(sc3ncnc(N/N=C/c4cn(-c5ccccc5)nc4-c4ccc(Br)cc4)c23)C1`, the growth was 35.8% in the test on RPMI-8226 leukemia; 4.42% (active) with OVCAR-8 ovarian; 48.5% with OVCAR-5 ovarian; 51.4% with OVCAR-4 ovarian; 107% in the test with SK-OV-3 ovarian; 56.7% with IGROV1 ovarian. Also, the growth with OVCAR-3 ovarian is 4.8% (active); with HS 578T breast, 70.1%; in the test with NCI/ADR-RES ovarian, 8.08% (active); with T-47D breast, 74.2%; in the test on BT-549 breast, 83.4%; with MDA-MB-435 melanoma, 66.1%. The growth was 11% in the test on SW-620 colon; -3.07% (active) in the test on MCF7 breast; 1.25% (active) in the test with HCT-116 colon; 27.1% in the test on HCC-2998 colon; 44.9% in the test with KM12 colon; 16.8% with MDA-MB-468 breast.
For the compound `O=C1NC(=NC23CC4CC(CC(C4)C2)C3)N/C1=C\c1ccc2ncccc2n1`, the growth in the test on RPMI-8226 leukemia is -23.3% (active); in the test on OVCAR-8 ovarian, 2.33% (active); in the test with OVCAR-5 ovarian, -40.4% (active); in the test on OVCAR-4 ovarian it was -24.7% (active); in the test on SK-OV-3 ovarian, -10.5% (active); with IGROV1 ovarian it was -6.63% (active). Moreover, the growth in the test on OVCAR-3 ovarian was -22.3% (active); with HS 578T breast, -24.3% (active); in the test on NCI/ADR-RES ovarian, -21% (active); in the test on T-47D breast it was -9.66% (active); in the test with BT-549 breast, -81.3% (active); in the test with MDA-MB-435 melanoma, -11.4% (active). Further, the growth is 2.73% (active) with SW-620 colon; -19.4% (active) in the test with MCF7 breast; 17.9% in the test with HCT-116 colon; 3.26% (active) in the test on HCC-2998 colon; -0.698% (active) in the test with KM12 colon; -63% (active) with MDA-MB-468 breast.
With `CC(=O)Nc1nc(-c2ccc(N3CCN(C)CC3)c(NS(=O)(=O)c3ccc(C(F)(F)F)cc3)c2)cs1`, the growth with RPMI-8226 leukemia is -29.4% (active); in the test on OVCAR-8 ovarian, 8.42% (active); in the test on OVCAR-5 ovarian, 44.8%; with OVCAR-4 ovarian it was 43.3%; in the test on SK-OV-3 ovarian, 77%; in the test with IGROV1 ovarian it was 47.5%. Besides, the growth in the test on OVCAR-3 ovarian is -3.33% (active); in the test on HS 578T breast it was 38.6%; with NCI/ADR-RES ovarian, -18.2% (active); in the test with T-47D breast it was 25.4%; in the test on BT-549 breast, -29.4% (active); in the test on MDA-MB-435 melanoma, 6.38% (active). Further, the growth with SW-620 colon is -41.6% (active); in the test on MCF7 breast it was 6.99% (active); with HCT-116 colon, -75.8% (active); in the test on HCC-2998 colon it was 15.4%; with KM12 colon, 2.44% (active); with MDA-MB-468 breast it was -29.3% (active).
For the compound `Nc1nc(-c2ccccc2)cc(-c2cc3ccccc3nc2Cl)n1`, the growth was 19.2% with RPMI-8226 leukemia; 83.9% in the test with OVCAR-8 ovarian; 97.8% in the test with OVCAR-5 ovarian; 96% in the test with OVCAR-4 ovarian; 99.2% with SK-OV-3 ovarian; 97.9% in the test with IGROV1 ovarian. The growth is 67.7% in the test with OVCAR-3 ovarian; 82.8% in the test on HS 578T breast; 80.7% in the test with NCI/ADR-RES ovarian; 73.7% in the test with T-47D breast; 82.2% in the test with BT-549 breast; 94.9% in the test with MDA-MB-435 melanoma. For the same compound, the growth with SW-620 colon is 62.7%; in the test on MCF7 breast, 18.4%; in the test with HCT-116 colon, 33.7%; with HCC-2998 colon, 103%; in the test on KM12 colon, 71.7%; in the test with MDA-MB-468 breast, 77%.
Consider `COc1ccc2nc(Cl)c(-c3cc(-c4ccccc4)nc(N)n3)cc2c1`, for which the growth with RPMI-8226 leukemia is -27% (active); with OVCAR-8 ovarian, -68.4% (active); in the test on OVCAR-5 ovarian, 51.4%; with OVCAR-4 ovarian it was 83.7%; in the test with SK-OV-3 ovarian, 95.1%; in the test on IGROV1 ovarian, 52.5%. For the same compound, the growth in the test on OVCAR-3 ovarian was 12.1%; in the test with HS 578T breast, 59.3%; with NCI/ADR-RES ovarian it was -43.1% (active); in the test with T-47D breast it was 30.6%; in the test on BT-549 breast it was -11.1% (active); with MDA-MB-435 melanoma, 45.5%. Also, the growth in the test with SW-620 colon is -60.2% (active); in the test on MCF7 breast, 4.28% (active); with HCT-116 colon, -92.1% (active); with HCC-2998 colon, 62.6%; with KM12 colon, -0.39% (active); in the test with MDA-MB-468 breast, 14.9%.
Take `C=CC(=O)Nc1nc(-c2cccc(NS(=O)(=O)c3cccc4c(N(C)C)cccc34)c2)cs1`: the growth in the test on RPMI-8226 leukemia is -36.2% (active); in the test with OVCAR-8 ovarian it was -38.9% (active); in the test with OVCAR-5 ovarian it was -61.6% (active); in the test on OVCAR-4 ovarian, 7.55% (active); in the test on SK-OV-3 ovarian it was 47.4%; in the test on IGROV1 ovarian, -74.1% (active). Further, the growth in the test on OVCAR-3 ovarian is -69.4% (active); with HS 578T breast, -0.555% (active); with NCI/ADR-RES ovarian it was -56.7% (active); in the test with T-47D breast, 0.269% (active); in the test on BT-549 breast it was -75.6% (active); in the test with MDA-MB-435 melanoma, -92.4% (active). Moreover, the growth is -80.6% (active) in the test with SW-620 colon; -82.1% (active) in the test on MCF7 breast; -90.3% (active) in the test on HCT-116 colon; -88.1% (active) with HCC-2998 colon; -44% (active) with KM12 colon; -87.8% (active) in the test with MDA-MB-468 breast.
`Cc1ccc([N+](=O)[O-])c(C(=O)Nc2ccc(-c3ccc4c(c3)NC(=O)/C4=C\c3ccc[nH]3)cc2)c1`: the growth with RPMI-8226 leukemia was 31.4%; in the test on OVCAR-8 ovarian, 25.6%; in the test with OVCAR-5 ovarian, 55%; in the test on OVCAR-4 ovarian, 34.3%; in the test on SK-OV-3 ovarian, 109%; in the test on IGROV1 ovarian, 53.9%. Moreover, the growth with OVCAR-3 ovarian is 41.3%; with HS 578T breast it was 67.2%; in the test with NCI/ADR-RES ovarian, 38%; in the test on T-47D breast it was -15.7% (active); with BT-549 breast, 97.5%; with MDA-MB-435 melanoma, 32%. Further, the growth with SW-620 colon was -51.2% (active); with MCF7 breast, -47.7% (active); in the test with HCT-116 colon, 55.9%; in the test on HCC-2998 colon, 47.6%; with KM12 colon, -10.9% (active); in the test on MDA-MB-468 breast, -28.9% (active).
As for `O=C(c1ccc(Cl)cc1)C1[C@H](c2ccccc2Br)[C@@H](c2ccccc2)NC12C(=O)Nc1ccc(Br)cc12` (some centres undefined), the growth was 7% (active) in the test with RPMI-8226 leukemia; 13.7% in the test with OVCAR-8 ovarian; 19.2% in the test on OVCAR-5 ovarian; 23.2% with OVCAR-4 ovarian; 36.2% in the test on SK-OV-3 ovarian; 21.2% in the test with IGROV1 ovarian. The growth with OVCAR-3 ovarian is -8.88% (active); in the test with HS 578T breast, 12%; in the test on NCI/ADR-RES ovarian, -67% (active); with T-47D breast it was 21.3%; in the test on BT-549 breast, 54.8%; with MDA-MB-435 melanoma, -39.7% (active). The growth with SW-620 colon is 7.29% (active); in the test on MCF7 breast, -2.68% (active); in the test on HCT-116 colon, 3.99% (active); in the test with HCC-2998 colon, -13.2% (active); in the test on KM12 colon, 11.8%; with MDA-MB-468 breast, -39.8% (active).
